# An excerpt weighted towards active compounds, which were near 12% of everything screened.
# Gal4-VP16 FLuc – Gal4-VP16 reporter inhibition counter-screen; Drosophila S2 Gal4-VP16 UAS-luciferase, luminescence, 20 h; Potency, µM (series often up to 53.6 µM), for the others: at the highest dose activity, negative = inhibition, usual class: inhibitors; 310,000 tested, 3.5% active; AID 2546;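 note: Gal4-VP16 expression switched on by copper sulfate through the metallothionein promoter; nearly all actives have a fitted effect of over 50% in size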
# RORgamma inh – ROR gamma (mouse) transcription inhibition; P51450; Drosophila S2 Gal4-RORgamma UAS-luciferase reporter, 20 h; Potency, µM (titrated, usually from 53.6 µM), for the others: top-dose activity change, negative = inhibition, actives largely listed as inhibitors; 310,000 tested, 5.4% active; AID 2551; note: nearly all actives have a fitted effect of over 60% in size
# Target sequence (P51450 whole entry, looked up, the tested form may be a part): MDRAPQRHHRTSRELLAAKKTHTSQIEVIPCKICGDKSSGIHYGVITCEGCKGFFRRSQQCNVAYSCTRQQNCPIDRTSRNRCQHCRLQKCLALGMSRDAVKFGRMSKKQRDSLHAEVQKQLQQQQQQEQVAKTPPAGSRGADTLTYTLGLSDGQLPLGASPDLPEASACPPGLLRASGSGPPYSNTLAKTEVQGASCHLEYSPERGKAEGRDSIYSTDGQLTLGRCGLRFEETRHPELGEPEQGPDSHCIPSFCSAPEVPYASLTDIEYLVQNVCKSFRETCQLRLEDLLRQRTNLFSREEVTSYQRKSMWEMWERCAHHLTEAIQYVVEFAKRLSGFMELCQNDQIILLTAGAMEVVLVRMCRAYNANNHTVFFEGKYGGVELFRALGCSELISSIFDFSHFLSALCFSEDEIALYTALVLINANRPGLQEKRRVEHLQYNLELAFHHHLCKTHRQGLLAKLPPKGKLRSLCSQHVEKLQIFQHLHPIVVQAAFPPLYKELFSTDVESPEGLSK
#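 Drosophila S2 cells stably expressing Gal4-DBD/mouse RORγ fusion under metallothionein promoter plus UAS-luciferase; compound 1 h, then 700 uM CuSO4 induction for 20 h at ambient temperature; inhibition read as reduced luminescence.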
# Sfp PPTase inh – Sfp phosphopantetheinyl transferase inhibition. Q9F4F7. Biochemical Sfp PPTase activity, qHTS. Potency, µM, for the others: largest response in the series, negative = inhibition, most hits filed as inhibitors. 310,000 tested, 3.5% active;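 note: the enzyme is Sfp with the accession as filed and its product quenches rhodamine fluorescence; 0% = enzyme reaction without inhibitor and -100% = no enzyme wells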
#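 Step 1, compound plus 15 nM Sfp-PPTase, 15 min, room temperature. Step 2, add rhodamine-CoA (5 uM) and BHQ-2-YbbR (12.5 uM). Step 3, read 525/598 nm fluorescence at 0 and 30 min.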
# PLK1 PBD inh – inhibitors of human PLK1 polo-box domain binding; Potency, µM, without a hit: max response, negative = inhibition, hits mostly inhibitors; AID 720504; Plk1 PBD binding of FITC phosphopeptide, fluorescence polarization; 360,000 tested, 2.8% active; P53350; note: series mostly up to about 57 µM; nearly all actives have a fitted effect of over 65% in size
# ALDH1A1 block – ALDH1A1 (human) enzyme inhibition | P00352 | Purified ALDH1A1, NADH fluorescence, propionaldehyde substrate | Potency, µM (series often up to 75.3 µM), without a hit: top-dose activity, negative = inhibition, actives largely listed as inhibitors | 220,000 tested, 7.3% active; active = well fitted inhibition curve with a large enough effect, not every such curve was filed as active; inconclusive = small, poorly fitted or top-dose-only effect, or another doubt; inactive = no such curve, though single readings can be large or run the other way;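 note: plate controls were no enzyme wells and a reference inhibitor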
# Active calls of the source: *; ? = inconclusive; · = not tested or not shown; [ ] = another dose, or the depositor's remark. Unless noted, calls come from the whole dose curve; as a rule, active = well fitted curve in the direction sought with a large enough effect; inconclusive = small, poorly fitted or top-dose-only effect, or another doubt; inactive = no such curve, though single readings can be large; an effect the other way counts as inactive or inconclusive. Unless noted, % is set by controls: 0 for no effect and ±100 for the full control effect; potency is the fitted concentration of half-maximal effect.
SMILES,Gal4-VP16 FLuc,RORgamma inh,Sfp PPTase inh,PLK1 PBD inh,ALDH1A1 block
C=CCOc1ccc(/C=C2\SC(=S)N(NS(=O)(=O)c3ccccc3)C2=O)cc1,2%,1%,-4%,21µM*,·
O=C(Nc1nnc(COc2ccc(Cl)cc2)s1)c1ccc([N+](=O)[O-])cc1,-7%,6%,0%,-2%,1%
O=C1C=C(c2ccccc2Oc2ccccc2)C[C@@H](c2ccc(F)cc2)C1,·,·,·,-9%,·
COc1ccc(Cn2cc(CN3CC(N4CC=CC4)CS3(=O)=O)nn2)cc1 (stereo not given),·,·,·,-2%,·
O=C(NC(=S)Nc1ccccc1N1CCCCC1)c1ccccc1,7.9µM*,1.4µM*,23%,-15%,19µM*
CC(=O)Nc1ccc(SCCN2CCN(CCc3ccccc3)CCC2=O)cc1,-16%,-22%,50µM*,·,·
COC(=O)CCCn1cc(CN2CC(N(C)C)CS2(=O)=O)nn1 (stereo not given),·,·,·,1%,·
CCCS(=O)(=O)O,·,·,·,·,12%[13.5 µM]
CCOC(=O)C1=CCN(S(=O)(=O)c2ccc(C)cc2)C1c1ccc(Cl)c(Cl)c1 (stereo not given),·,·,·,-9%,·
COc1ccc(C(=O)NNC(=O)c2ccc(C(C)(C)C)cc2)cc1,-6%,2%,27%,-2%,-14%
C=CCNC(=S)NC(=O)c1ccc(C)c(Br)c1,?,?,-8%,-10%,16%
O=C(COc1ccccc1)Nc1ccncc1,-3%,26%,14%,-4%,7%
CCN(CC)CCCn1c(=S)[nH]c2ncccc2c1=O,-3%,-7%,?,?,?
COc1ccc(-c2nc3cnc(Oc4cccc(Cl)c4)nc3n(C[C@H]3CCCO3)c2=O)cc1,-5%,32%,2%,·,?
C/C(=N\NC(=O)CN(c1ccccc1Br)S(C)(=O)=O)c1cccs1,1%,-11%,12%,27µM*,10%
S=C(NCCCN1CCOCC1)Nc1ccc(Cl)cc1,-13%,-8%,15%,-2%,-3%
CCCn1c(SCC(=O)OCc2ccccc2)nc2c1c(=O)n(C)c(=O)n2C,-1%,-10%,-13%,-2%,22µM*
Cc1ccc(C)c(C(O)c2ncc(-c3cccc(C(F)(F)F)c3)[nH]2)c1 (stereo not given),·,·,·,5%,·
Cn1c(C(=O)NCCN2CCOCC2)cc2c(=O)n(C)c3ccccc3c21,1%,-32%,-11%,-10%,?
COc1ccc2no[n+]([O-])c2c1,7.1µM*,6.3µM*,-14%,·,·
O=C(Oc1ccccc1Cl)c1ccccc1,·,·,·,0%,·
CCN1C(=O)c2ccc(C(=O)Nc3nccs3)cc2C1=O,-27%,-67%,5%,-11%,4.5µM*
O=C(N/N=C/C1CC2CCC1C2)c1c[nH]c2ccccc12 (stereo not given),6%,-30%,2%,-8%,14µM*
CCOc1ccc(NC(=O)N(CCCN2CCOCC2)Cc2cccnc2)cc1,-8%,2%,-1%,-9%,5%
CC1CCCC/C1=N\NS(=O)(=O)c1ccc(Br)cc1 (stereo not given),1%,11%,17%,-19%,4.5µM*
SMILES,Gal4-VP16 FLuc,RORgamma inh,Sfp PPTase inh,PLK1 PBD inh,ALDH1A1 block
COc1cc2c(cc1OC)C(c1cc3cc(OC)c(OC)cc3[nH]c1=O)N(C(=O)C1CC1)CC2 (stereo not given),3%,?,50µM*,-6%,?
COc1ccc(CCNC(=O)CC2SC(=NCc3ccccc3OC)NC2=O)cc1 (stereo not given),-8%,8%,7%,-30%,?
OCCN(Cc1ccccc1)Cc1ccccc1F,-2%,-8%,40µM*,-8%,-13%
Cc1ccc(NC(=O)CCC(=O)N/N=C/c2ccccc2O)cc1,11µM*,4µM*,-9%,5%,·
CCCC[C@@H]1CN2[C@H](c3ccc(Br)cc3)[C@@H](C)CC[C@H]2C(=O)O1,3%[10 µM],-11%[10 µM],17%,·,4%[13.5 µM]
O=C(O)COc1cccc(-c2ocnc2-c2nc(-c3ccccc3)c(-c3ccccc3)o2)c1,-1%,11%,?,·,?
C/C(=N\NC(=O)C1CC1)c1ccccc1Br,10µM*,?,17%,0%,·
O=C(CNS(=O)(=O)c1c(Cl)cccc1Cl)OCC(=O)N1CCN(c2ccccc2)CC1,-7%,23%,-16%,-9%,-2%
Cc1cc(C(=O)COC(=O)c2ccc(O)cc2)c(C)n1Cc1ccco1,-24%,?,-22%,-9%,7.9µM*
COC(=O)Cn1c(=NC(=O)c2ccc(Cl)s2)sc2cc(C)ccc21,-3%,38%,0%,-7%,?
CCSc1nnc(NC(=O)c2cccnc2Cl)s1,?,-33%,24%,-4%,25µM*
O=C(NCc1cccnc1)c1cn(-c2ccccc2)nc1-c1ccccc1,1%,22%,11%,-3%,4.5µM*
COc1ccccc1-c1nnc(NC(=O)c2ccc(S(=O)(=O)N3CCOCC3)cc2)o1,0.63µM*,0.71µM*,20%,-8%,·
Cc1cc(C)cc(C(O)c2ncc(-c3ccccc3Cl)[nH]2)c1 (stereo not given),·,·,·,-16%,·
CC(=O)N1c2ccc(S(=O)(=O)N3CCCCC3)cc2CC1C(=O)Nc1ccc(F)cc1C (stereo not given),3%,-8%,15%,27µM*,·
Cc1ccc(C2NC(=O)NC(O)(C(F)(F)F)C2C(=O)c2cccs2)o1 (stereo not given),20%,23%,16%,-4%,?
O=C(NNc1nc2ccccc2s1)Nc1ccc(Cl)c(Cl)c1,?,0%,56µM*,-5%,·
O=C(O)c1ccccc1N/C=C\[N+](=O)[O-],0%,3%,56µM*,-5%,?
CN(C)c1ccc(/C=C(\C#N)C(=O)c2ccccc2)cc1,-11%,?,-5%,55%,7.1µM*
FC(F)(F)Oc1ccc(NC(=S)NCCCN2CCOCC2)cc1,-12%,-13%,56µM*,12µM*,9%
Cc1ccc(C)c(NC(=S)/C(=C(\[O-])c2ccc(Cl)s2)[n+]2ccccc2)c1,-12%,20%,50µM*,-9%,?
N#Cc1cnc(SCC(=O)c2ccccc2)nc1N,·,10%[0.365 µM],?,-18%,-7%
CCc1ccc2[nH]c(=O)c(CN(CCN(CC)CC)C(=S)NCc3ccco3)cc2c1,?,-36%,79µM*,-4%,?
